This is part of a sample that, as a whole, favours compounds with a hit. Of some 79,000 tested, about 15% had one in any assay. Values without a mark were called inactive. Activity calls are given as the source filed them. Rule as the data show it: active = growth inhibition above about 70%; inactive = the rest.
What was measured:
[1] = NCI Yeast Anticancer Drug Screen. Data for the rad52 strain (AID 147);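 also: 0% = growth of vehicle-treated control cultures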; settings: S. cerevisiae rad52 mutant growth inhibition, active compounds read high
In short: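 Genetically altered yeast (DNA damage repair defect) treated with compound; inhibition calculated relative to vehicle.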

[2] = NCI Yeast Anticancer Drug Screen. Data for the wt1 strain (AID 149);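 also: 0% = growth of vehicle-treated wt1 cultures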; settings: S. cerevisiae wt1 strain (SPY 50644) growth inhibition, active compounds read high
In short: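 Compounds are added to wt1 yeast cultures. Growth is then measured. Inhibition is expressed relative to vehicle-treated controls.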

[3] = NCI Yeast Anticancer Drug Screen. Data for the mgt1 strain (AID 153); settings: S. cerevisiae mgt1 mutant growth inhibition, active compounds read high
In short: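 Read-out: yeast growth inhibition vs vehicle control. Strain mgt1, drawn from a panel altered in DNA damage repair or cell cycle control.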

[4] = NCI Yeast Anticancer Drug Screen. Data for the rad50 strain (AID 155);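 also: 0% = growth of vehicle-only cultures of the same strain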; settings: S. cerevisiae rad50 strain growth inhibition, active compounds read high
In short: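 Inhibition values express reduced yeast growth in compound-treated cultures relative to vehicle-treated controls.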

[5] = NCI Yeast Anticancer Drug Screen. Data for the mec2-1 strain (AID 157); settings: S. cerevisiae mec2-1 strain, active compounds read high
In short: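 Cells of the genetically defined mec2-1 yeast strain are incubated with test compound. Inhibition of growth is calculated against vehicle-treated controls.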

[6] = NCI Yeast Anticancer Drug Screen. Data for the rad14 strain (AID 159);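 also: 0% = growth of vehicle-treated control cultures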; settings: S. cerevisiae rad14 strain growth inhibition, active compounds read high
In short: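 A mutant yeast strain defective in DNA damage repair is treated with compound; inhibition of its growth is scored against untreated, vehicle-exposed cultures.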

[7] = NCI Yeast Anticancer Drug Screen. Data for the sgs1 mgt1 strain (AID 161);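 also: 0% = growth of cultures given vehicle only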; settings: S. cerevisiae sgs1 mgt1 strain, active compounds read high
In short: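 Inhibition of yeast growth, normalised to vehicle-treated controls, is reported for a strain bearing genetic alterations in DNA damage repair.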

[8] = NCI Yeast Anticancer Drug Screen. Data for the CLN2oe strain (AID 163);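 also: 0% = growth of vehicle-only control cultures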; settings: S. cerevisiae CLN2oe strain, active compounds read high
In short: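 Strain altered in cell-cycle control, incubated with compound; growth compared to solvent-treated controls.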

[9] = NCI Yeast Anticancer Drug Screen. Data for the cln2 rad14 strain (AID 165);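 also: 0% = growth equal to vehicle treated cultures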; settings: S. cerevisiae cln2 rad14 strain, active compounds read high
In short: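 The screen exposed genetically defined yeast (cln2 rad14) to test compounds and scored growth inhibition relative to vehicle-treated controls.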

[10] = NCI Yeast Anticancer Drug Screen. Data for the bub3 strain (AID 167); settings: S. cerevisiae bub3 mutant strain, active compounds read high
In short: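 Steps: expose the mutant yeast strain to compound; grow alongside vehicle-treated cultures; measure growth; express inhibition against the vehicle cultures.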

[11] = NCI Yeast Anticancer Drug Screen. Data for the wt2 strain (AID 169);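 also: 0% = growth of vehicle-treated yeast cultures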; settings: S. cerevisiae wt2 strain growth inhibition, active compounds read high
In short: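 Steps: yeast strain treated with compound; growth recorded; inhibition calculated relative to cultures given vehicle alone.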

[12] = NCI Yeast Anticancer Drug Screen. Data for the mlh1 strain (AID 171);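 also: 0% = growth of vehicle-treated control cultures of the same strain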; settings: S. cerevisiae mlh1 strain growth inhibition, active compounds read high
In short: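 Yeast screen: mutant strain plus compound, growth scored against vehicle control wells.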

[13] = NCI Yeast Anticancer Drug Screen. Data for the sgs1 strain (AID 173);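 also: 0% = growth of vehicle-only control cultures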; settings: S. cerevisiae sgs1 mutant, active compounds read high
In short: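 Inhibition of yeast growth served as the measure. The mutant strain was treated with each compound, and growth was normalised to cultures receiving vehicle alone.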

[14] = NCI Yeast Anticancer Drug Screen. Data for the mlh1 rad18 strain (AID 175); settings: S. cerevisiae mlh1 rad18 strain growth inhibition, active compounds read high
In short: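 Compound-treated yeast growth, normalised to vehicle controls. Strain bears defined DNA repair mutations.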

[15] = NCI Yeast Anticancer Drug Screen. Data for the rad18 strain (AID 177); settings: S. cerevisiae rad18 mutant growth inhibition, active compounds read high
In short: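 Inhibition values reflect reduced yeast growth compared with vehicle-treated controls, using a strain engineered with a DNA damage repair defect.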

[16] = at 5.0 µM (retest, dose inferred, filed as 0.5)
[17] = at 50.0 µM (retest, dose inferred, filed as 5.0)

O=C(O)c1ccccc1-c1ccccc1C(=O)Nc1ccc2c(c1)Cc1ccccc1-2
growth inhibition ([1]; at 1.2 µM): 2% | growth inhibition ([1]; at 3.7 µM): 5% | growth inhibition ([1]; at 11.0 µM): 12% | growth inhibition ([1]; at 33.0 µM): 51% | growth inhibition ([1]; at 100.0 µM): 90% (active) | growth inhibition ([2]; at 1.2 µM): 5% | growth inhibition ([2]; at 3.7 µM): 7% | growth inhibition ([2]; at 11.0 µM): 16% | growth inhibition ([2]; at 33.0 µM): 47% | growth inhibition ([2]; at 100.0 µM): 90% (active) | growth inhibition ([3]; at 1.2 µM): 5% | growth inhibition ([3]; at 3.7 µM): 7% | growth inhibition ([3]; at 11.0 µM): 19% | growth inhibition ([3]; at 33.0 µM): 65% | growth inhibition ([3]; at 100.0 µM): 98% (active) | growth inhibition ([4]; at 1.2 µM): 6% | growth inhibition ([4]; at 3.7 µM): 6% | growth inhibition [4, 16]: 0% | growth inhibition ([4]; at 11.0 µM): 23% | growth inhibition ([4]; at 33.0 µM): 49% | growth inhibition [4, 17]: 37% | growth inhibition ([4]; at 50.0 µM): 71.2% (active) | growth inhibition ([4]; at 100.0 µM): 88% (active) | growth inhibition ([5]; at 1.2 µM): 8% | growth inhibition ([5]; at 3.7 µM): 14% | growth inhibition [5, 16]: 4% | growth inhibition ([5]; at 11.0 µM): 22% | growth inhibition ([5]; at 33.0 µM): 64% | growth inhibition [5, 17]: 23% | growth inhibition ([5]; at 50.0 µM): 73.5% (active) | growth inhibition ([5]; at 100.0 µM): 99% (active) | growth inhibition ([6]; at 1.2 µM): 7% | growth inhibition ([6]; at 3.7 µM): 9% | growth inhibition ([6]; at 11.0 µM): 21% | growth inhibition ([6]; at 33.0 µM): 71% (active) | growth inhibition ([6]; at 100.0 µM): 97% (active) | growth inhibition [7, 16]: -7% | growth inhibition [7, 17]: 17% | growth inhibition ([7]; at 50.0 µM): 62.6% | growth inhibition ([8]; at 1.2 µM): 7% | growth inhibition ([8]; at 3.7 µM): 10% | growth inhibition ([8]; at 11.0 µM): 20% | growth inhibition ([8]; at 33.0 µM): 64% | growth inhibition ([8]; at 100.0 µM): 98% (active) | growth inhibition [9, 16]: -27% | growth inhibition [9, 17]: 46% | growth inhibition ([9]; at 50.0 µM): 92.3% (active) | growth inhibition ([10]; at 1.2 µM): 4% | growth inhibition ([10]; at 3.7 µM): 7% | growth inhibition [10, 16]: -24% | growth inhibition ([10]; at 11.0 µM): 27% | growth inhibition ([10]; at 33.0 µM): 67% | growth inhibition [10, 17]: 22% | growth inhibition ([10]; at 50.0 µM): 83.2% (active) | growth inhibition ([10]; at 100.0 µM): 96% (active) | growth inhibition ([11]; at 1.2 µM): 3% | growth inhibition ([11]; at 3.7 µM): 7% | growth inhibition ([11]; at 11.0 µM): 16% | growth inhibition ([11]; at 33.0 µM): 59% | growth inhibition ([11]; at 100.0 µM): 96% (active) | growth inhibition ([12]; at 1.2 µM): 7% | growth inhibition ([12]; at 3.7 µM): 12% | growth inhibition ([12]; at 11.0 µM): 22% | growth inhibition ([12]; at 33.0 µM): 51% | growth inhibition ([12]; at 100.0 µM): 97% (active) | growth inhibition ([13]; at 1.2 µM): 1% | growth inhibition ([13]; at 3.7 µM): 6% | growth inhibition ([13]; at 11.0 µM): 17% | growth inhibition ([13]; at 33.0 µM): 59% | growth inhibition ([13]; at 100.0 µM): 94% (active) | growth inhibition [14, 16]: 6% | growth inhibition [14, 17]: 54% | growth inhibition ([14]; at 50.0 µM): 76.5% (active) | growth inhibition ([15]; at 1.2 µM): 4% | growth inhibition ([15]; at 3.7 µM): 7% | growth inhibition ([15]; at 11.0 µM): 17% | growth inhibition ([15]; at 33.0 µM): 49% | growth inhibition ([15]; at 100.0 µM): 90% (active)
